Holding throughout (test): NCI-60 one-dose screen, 48 h (100 = growth as untreated, 0 = no growth, -100 = all killed)
Conditions in all cases: 10 µM unless noted

For experiment [1], the system named is DU-145 prostate.
Experiment [2] relates to K-562 leukemia.
The subject of experiment [3] is MALME-3M melanoma.
Experiment [4] concerns MDA-MB-231 breast.
The subject of experiment [5] is RXF 393 renal.
Experiment [6] relates to SF-539 CNS.
Experiment [7] has as its system UACC-257 melanoma.
Experiment [8] has as its system M14 melanoma.
The test system of experiment [9] is SF-268 CNS.
The test system of experiment [10] is SF-295 CNS.

We go through 15 molecules from PubChem BioAssay (NCI).

This is part of a sample that, as a whole, favours compounds with a hit. Of some 83,000 tested, about 20% had one in any assay.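 How to read the values: 0–100, growth inhibition (40 = 60% inhibited); 0, no net growth; -100 to 0, cell death (-40 = 40% of starting cells died; -100 = all dead).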 Unmarked numbers belong to inactive results. Activity calls are given as the source filed them. How the source made its calls: active means growth percent below 10; inactive means the rest.

Consider `CCCC(=O)N1CCCCC1CC` (centres undefined), for which the growth was 106% in experiment [1]; 87.5% in experiment [2]; 118% in experiment [3]; 115% in [4]; 115% in experiment [5]; 87.5% in [6]. Moreover, the growth in experiment [7] is 90.6%; in [8] it was 114%.

Regarding `CN(C)c1ccc(N)c2ccccc12`, the growth is -96.4% (active) in experiment [1]; 48.4% in experiment [2]; -85.5% (active) in experiment [3]; 111% in experiment [5]; 77% in experiment [9]; 43.4% in [10]. The growth is 38.4% in experiment [6], -2.3% (active) in [7] and -94.9% (active) in [8].

On to `Cc1ccc2[nH]cc(-c3nc(-c4cn(C)c5ncccc45)cs3)c2c1`, for which the growth in [1] is 97.7%; in experiment [2] it was 59.4%; in [4], 83.4%; in experiment [5] it was 100%; in experiment [9], 97%; in experiment [10], 77.9%. In addition, the growth in experiment [6] was 93.8%; in experiment [7], 94%; in experiment [8] it was 80%.

Regarding `COc1cccc2c1C(=O)c1c(O)c3c(c(O)c1C2=O)C[C@@](O)(C(=O)CO)C[C@@H]3OC1C[C@H](N)[C@H](O)[C@H](C)O1` (some centres undefined), the growth in experiment [1] was 3.11% (active); in [2], -2.21% (active); in experiment [3] it was -57.6% (active); in experiment [4], -9.32% (active); in experiment [9], -31.7% (active); in experiment [10], -22.4% (active). Also, the growth in [6] was -29.8% (active); in experiment [7] it was -35% (active); in experiment [8], -71.6% (active).

Turning to `C/C(=N\NC(=O)C(C)SC(C)C(=O)N/N=C(\C)c1cccnc1)c1cccnc1` (centres undefined), the growth in experiment [1] is 111%; in experiment [2] it was 91.9%; in [4], 109%; in experiment [5], 130%; in experiment [9], 108%; in [10], 116%. Besides, the growth in [6] is 104%; in [7], 113%; in experiment [8], 111%.

On to `Nc1nc(Br)nc2c1ncn2C1CC(O)C(CO)O1` (centres undefined), for which the growth in experiment [1] is 52.7%; in experiment [2], 79%; in experiment [3], 90.2%; in [4], 87.2%; in [9], 73.9%; in experiment [10], 94.3%. In addition, the growth in [6] is 77.8%; in [7], 87.7%; in [8], -0.9% (active).

As for `Oc1ccccc1/C=N\NC(=S)Nc1ccc(F)cc1`, the growth in [1] was 30.4%; in [2] it was 14.9%; in experiment [4], 49%; in experiment [5], 20.1%; in [9], 27.8%; in experiment [10], 11.6%. In addition, the growth is 23.9% in experiment [6], 15.4% in experiment [7] and -30.4% (active) in experiment [8].

As to `S=c1[nH]nc2ccccn12`, the growth is 114% in experiment [1]; 92.6% in experiment [2]; 103% in [4]; 119% in experiment [5]; 117% in experiment [9]; 108% in experiment [10]. Besides, the growth in [6] was 99.1%; in experiment [7], 108%; in experiment [8], 108%.

Take `Cn1c2c(c3ccc(Cl)cc31)-n1cccc1C2=O`: the growth in [1] was 88.6%; in experiment [2], 107%; in [4] it was 87.5%; in experiment [5], 91.8%; in experiment [9], 92.3%; in [10], 105%. For the same molecule, the results for the growth in [6], in [7] and in experiment [8] were 94.7%, 106% and 109%, respectively.

Turning to `CCN(CC)CCCCCNc1cc(OC(=O)c2ccccc2)cc2cccnc12`, the growth in [1] is 111%; in experiment [2], 23.8%; in experiment [3], 95.3%; in experiment [4] it was 88.2%; in experiment [9] it was 93.2%; in experiment [10] it was 110%. For the same molecule, the growth in experiment [6] is 150%; in experiment [7], 120%; in experiment [8], 101%.

As for `CN(C)c1ccc(N=C2C=CC(=O)C=C2)cc1`, the growth was 112% in experiment [1]; 64.2% in experiment [2]; 85.8% in experiment [3]; 46.4% in [4]; 101% in experiment [9]; 95.1% in experiment [10]. Also, the values for the growth in experiment [6], in experiment [7] and in experiment [8] were 65%, 119% and 95.6%, respectively.

For the molecule `N#CC1C(=N)Cc2ccccc2-c2ccccc21` (centres undefined), the growth in experiment [1] was 75.8%; in experiment [2], 16%; in experiment [4] it was 57.2%; in experiment [5] it was 58.4%; in [9], 61%; in [10], 49%. Also, the growth in experiment [6] was 63.4%; in experiment [7], 51.5%; in experiment [8] it was 16.2%.

Regarding `N=c1ccc2nc3c(cc(N)c4ccccc43)oc-2c1`, the growth in experiment [1] was -100% (active); in experiment [2] it was -67.3% (active); in experiment [3], -91.5% (active); in experiment [4] it was -52.8% (active); in [9] it was -59.2% (active); in [10] it was -69.8% (active). Besides, the growth in [6] is -98.9% (active); in experiment [7], -91.5% (active); in experiment [8], -100% (active).

Consider `CCN(CC)CCCCCCNc1ccnc2cc(Cl)ccc12`, for which the growth in [1] is 92.8%; in [2], 30.1%; in [3] it was 99.6%; in experiment [4], 51.8%; in [9] it was 77.4%; in [10], 97%. The growth was 52.5% in experiment [6], 102% in experiment [7] and 38% in experiment [8].

On to `Cc1ccc2c(c1)c(-c1nc(-c3c[nH]c4ncccc34)cs1)cn2C`, for which the growth in experiment [1] is 115%; in experiment [2], 81%; in experiment [4], 75.7%; in experiment [5], 97.4%; in [9], 128%; in [10] it was 101%. Besides, the growth in [6] was 92%; in experiment [7] it was 115%; in [8] it was 101%.
